Measurements taken from PubChem BioAssay AID651635 (National Center for Advancing Translational Sciences (NCATS), 2012).
The whole screen tested about 400,000 compounds, of which about 1,900 (0.47%) were called active. Inconclusive results (about 14%) are left out. Calls follow the shape of the dose curve; as a rule, active = well fitted cell-killing curve with a large enough effect; inconclusive = small, poorly fitted or top-dose-only effect, or effect the other way; inactive = no such curve, though single readings can be large or run the other way. Many of the other results were omitted from the sample, so actives are more common in it than they were.

Assay: Viability Counterscreen for Primary qHTS for Inhibitors of ATXN expression; also: nearly all actives have a fitted effect of over 40% in size
Details: S2 cells (HEK-293 line with an ATXN2-luciferase reporter) viability, CellTiter-Fluor protease fluorescence, 24 h; series mostly up to 56.7 µM; activity change, negative = cytotoxicity: at the top concentration
Potency is read from the fitted curve at half-maximal effect.

Compound	activity change, negative = cytotoxicity	Potency
CCOc1ccc(NC(=O)CSc2c3c(nc4ccccc24)CCCC3)cc1	–	25.1 µM (active)
O=C(NC1=CC(=O)c2ccccc2C1=O)c1ccccc1	–	7.08 µM (active)
O=C(NC(=O)c1ccccc1)Nc1ccccc1O	-5.19% (inactive)	–
CCOc1ccc(C(=O)Nc2ccc3nc4c(c(Nc5ccccc5OC)c3c2)CCCC4)cc1	–	14.1 µM (active)
COc1cccc(NC(=O)c2ccc3c(SCC(=O)O)c4c(nc3c2)CCCC4)c1	-24% (inactive)	–
CCCS(=O)(=O)NCc1c(C)ncc2c1CCN(C(=O)c1ccc(F)c(F)c1)C2	-6.2% (inactive)	–
CC(C(=O)O)c1ccc(C2CCCCC2)c2ccccc12 (stereo not given)	-15.4% (inactive)	–
CCOC(=O)N(C)c1c(CC)nc2c(OCc3ccccc3C(=O)OC)cccn12	-37.6% (inactive)	–
COC(=O)c1ccc2c(c1)N(CC(=O)Nc1ccc(C)c(C)c1)C(=O)c1ccccc1S2	-26.8% (inactive)	–
Cc1nc2c(OCc3ccc(Cl)cc3Cl)cccn2c1N(C)CC1CC1	–	20 µM (active)
Cc1ccc2nc(NC(=O)c3nc(SCc4ccccc4F)ncc3Cl)sc2c1	-29.2% (inactive)	–
COc1cc(C(=O)N2CCC(c3ccncc3)CC2)cc(OC)c1OC	-4.24% (inactive)	–
O=C(c1cn(CC2CCCN(Cc3cc4ccccc4s3)C2)nn1)N1CCCC1 (stereo not given)	-16.3% (inactive)	–
O=C(OCCN1CCOCC1)c1cccnc1Nc1cccc(C(F)(F)F)c1	-5.42% (inactive)	–
COc1cc2[nH]c(C)c(CCN3CCN(c4ccccc4)CC3)c2cc1OC	-20.5% (inactive)	–
COCCSc1nnc(NC(=O)CCS(=O)(=O)Cc2ccccc2)s1	-32.4% (inactive)	–
COC(=O)c1c(C)c(C)nc(N)c1C#N	-3.55% (inactive)	–
COC(=O)c1ccc2nc(-c3ccc(OC)c(OC)c3)c(Cc3ccccc3)n2c1	-38.4% (inactive)	–
NCC[C@H](O)C(=O)N[C@@H]1C[C@H](N)[C@@H](O[C@H]2O[C@H](CN)[C@@H](O)[C@H](O)[C@@H]2O)[C@H](O)[C@@H]1O[C@H]1O[C@H](CO)[C@@H](O)[C@H](N)[C@@H]1O	-2.32% [at 0.575 µM] (inactive)	–
COc1cnc(-c2ccccn2)nc1Oc1ccc(C(C)(C)C)cc1	–	10 µM (active)
Cc1cccc(CS(=O)(=O)c2ncc(Cl)c(C(=O)Nc3ccc(F)cc3)n2)c1	–	31.6 µM (active)
CCCOc1ccc(F)cc1-c1cc(C(=O)NCc2ccc(F)cc2)[nH]n1	-12.6% (inactive)	–
COC(=O)c1nc(Cl)c(Cl)nc1N	–	15.8 µM (active)

Compound	activity change, negative = cytotoxicity	Potency
COC(=O)c1nn(-c2cccc(Cl)c2)ccc1=O	5.56% (inactive)	–
COc1ccc(NC(=O)C/C(C)=N/NC(=O)c2cnccn2)cc1Cl	-13.5% (inactive)	–
COc1ccc(NC(=O)C2(C)Cc3c(-c4cccc(NC(C)=O)c4)ccnc3O2)cc1OC (stereo not given)	-26.5% (inactive)	–
Cc1ccc(/C=N/NC(=O)C2=NNC(c3ccccc3)(c3ccccc3)C2)c(O)c1	-18.9% (inactive)	–
COc1ccccc1-c1ccnc(-n2ncc(C(=O)NCCc3ccncc3)c2C)n1	-6.5% (inactive)	–
CCC(C(=O)OCCN(CC)CC)c1ccccc1 (stereo not given)	–	inactive
CC(=O)OC[C@H]1O[C@@H](O[C@H]2[C@H](O)[C@@H](OC(=O)c3ccccc3C(=O)O)[C@H](O)O[C@@H]2COC(C)=O)[C@H](O)[C@@H](OC(=O)c2ccccc2C(=O)O)[C@@H]1O	-4.22% (inactive)	–
CCN(CC)CCOC(=O)c1ccc(NC(=O)CNC(=O)c2ccccc2)cc1	-6.36% (inactive)	–
COC(=O)c1ccc(CN2C(=O)C(Cc3ccccc3)ON=C2c2ncccc2C)o1 (stereo not given)	-17.5% (inactive)	–
CCS(=O)(=O)c1ncc(N(Cc2ccc(F)cc2)Cc2ccco2)c(C(=O)Nc2cc(C)ccc2C)n1	-15.9% (inactive)	–
Cc1cc2nc(C)n(CCCNC(=O)Nc3ccccc3)c2cc1C	-11.2% (inactive)	–
CCCCNC(=O)C1CCC(CNS(=O)(=O)c2ccc(NC(C)=O)cc2)CC1 (stereo not given)	–	inactive
CC[n+]1cc(C)ccc1/C=C/c1ccc(N(C)C)cc1	–	25.1 µM (active)
CCOC(=O)[C@]12CCC=C1N(Cc1cccc3ccccc13)C(=O)[C@H](CC(=O)NCc1cccc(C(F)(F)F)c1)C2	-37.5% (inactive)	–
CNN/C(N=Cc1ccc([N+](=O)[O-])s1)=N\S(=O)(=O)c1cc(C)c(Cl)cc1SCc1ccccc1	-34.8% (inactive)	–
O=CNc1cc(-c2ccc(C(=O)N3CCOCC3)cc2)cn2c(-c3ccc(F)cc3)cnc12	-26.1% (inactive)	–
Cc1cc(C)cc(CN2CCc3nnc(C(NS(C)(=O)=O)C(C)C)n3CC2)c1 (stereo not given)	-15.6% (inactive)	–
C[C@@H]1CCC[C@H](C)N1CCCC(O)(c1ccccc1)c1ccccn1 (stereo not given in full)	-7.16% (inactive)	–
CCC(CO)Oc1cc(NC(=O)c2ccc(Cl)cc2)c2ncn(C(C)C)c2c1 (stereo not given)	-15.2% (inactive)	–
COc1ccc(CCCNC(=O)C2Cc3c(-c4cccc(C(N)=O)c4)ccnc3O2)cc1 (stereo not given)	-25.5% (inactive)	–
CO/N=C(\C(=O)N[C@@H]1C(=O)N2C(C(=O)O)=C(C[N+]3(C)CCCC3)CS[C@H]12)c1csc(N)n1	-14.3% [at 25.4 µM] (inactive)	–
FC(F)(F)c1cccc(-c2cn[nH]c2C2CCCN(Cc3cccn3-c3ccccn3)C2)c1 (stereo not given)	-20.2% (inactive)	–
COc1cc(-c2cccnc2)cc2c1OCCN(C(=O)Cc1csc(C)n1)C2	-16.2% (inactive)	–

Compound	activity change, negative = cytotoxicity	Potency
Oc1[nH]c2ccccc2c1N=Nc1c(F)c(F)c(F)c(F)c1F	-34.7% (inactive)	–
CCOc1ccc(-n2nc3ccc(NC(=O)c4ccc(OC)c(Cl)c4)cc3n2)cc1	-8.21% (inactive)	–
CCOc1ccc(NC(=O)c2nc(SCC)ncc2Cl)cc1	-16.9% (inactive)	–
O=C(NCC1Cc2cc(F)cc(-c3cnccn3)c2O1)C1COc2ccccc2O1 (stereo not given)	-9.12% (inactive)	–
CC(=O)Nc1cncc(-c2ccccc2CO)n1	-8.75% (inactive)	–
O=[N+]([O-])c1ccc(C=Nc2ccc(Cl)cc2Cl)s1	–	11.2 µM (active)
COc1ccc2nc(-c3ccccn3)ccc2c1	-31.3% (inactive)	–
CC1(C(=O)NCC2CCOCC2)Cc2c(-c3cccc(C(N)=O)c3)ccnc2O1 (stereo not given)	-23.9% (inactive)	–
O=[N+]([O-])c1cc(S(=O)(=O)Nc2cccc(Cl)c2)ccc1N=Nc1c(O)[nH]c2ccccc12	–	28.2 µM (active)
CC(C)n1cnc2c(NCc3ccccc3)cc(OCC3CCN(C)CC3)cc21	–	31.6 µM (active)
O=C(NCCN1CCOCC1)c1cnn(-c2nccc(-c3cccs3)n2)c1C1CC1	-8.87% (inactive)	–
CC[C@H](C)CCCCC(=O)N[C@@H](CCN)C(=O)N[C@H](C(=O)N[C@@H](CCN)C(=O)N[C@H]1CCNC(=O)[C@H]([C@@H](C)O)NC(=O)[C@H](CCN)NC(=O)[C@H](CCN)NC(=O)[C@H](CC(C)C)NC(=O)[C@@H](CC(C)C)NC(=O)[C@H](CCN)NC1=O)[C@@H](C)O	-1.3% (inactive)	–
CN(C)c1nccc(NCc2ccccc2)c1C#N	15.7% (inactive)	–
COc1ccc(NC(=O)C2CCC(CNS(=O)(=O)c3csc(C(N)=O)c3)CC2)cc1OC (stereo not given)	4.18% (inactive)	–
CSc1nnc(NC(=O)c2nc(S(=O)(=O)Cc3ccc(C)cc3)ncc2Cl)s1	–	12.6 µM (active)
O=C1NC(CC(=O)N2CCC(n3c(C4CCC4)nc4cccnc43)CC2)c2ccccc21 (stereo not given)	-16% (inactive)	–
Cc1cc(NC(=O)C2CCC(CNS(=O)(=O)c3ccc(Br)s3)CC2)ccc1Br (stereo not given)	–	35.5 µM (active)
CC[C@]1(O)C[C@@H]2CN(CCc3c([nH]c4ccccc34)[C@@](C(=O)OC)(c3cc4c(cc3OC)N(C)[C@H]3[C@@](O)(C(=O)OC)[C@H](OC(C)=O)[C@]5(CC)C=CCN6CC[C@]43[C@@H]65)C2)C1	–	1 µM (active)
Cc1cc2ncn(CCCCOc3ccccc3)c2cc1C	–	inactive
CCc1nc2c(OCCOc3ccccc3)cccn2c1N(C=O)Cc1ccc(OC)cc1	-32% (inactive)	–
CCc1nc2c(OCc3cccc(OC)c3)cccn2c1N(C)C(=O)C(C)C	-8.7% (inactive)	–
CCc1nc2c(OCc3ccc(Cl)cc3Cl)cccn2c1N(C)C(=O)C(C)C	–	22.4 µM (active)
COC(=O)c1nc(NC(=O)c2ccccc2)n[nH]1	-13.5% (inactive)	–

Compound	activity change, negative = cytotoxicity	Potency
N#Cc1ccc(Oc2cc(C(F)(F)F)nc(-c3ccccn3)n2)cc1	-38.9% (inactive)	–
COc1ccc(OCCCn2c(C)nc3cc(C)c(C)cc32)cc1	–	28.2 µM (active)
COc1ccc(-n2c(CNC(=O)c3cc(C(F)(F)F)ccc3Cl)nnc2SC)cc1	-11.2% (inactive)	–
CCS(=O)(=O)Nc1cc(C(=O)N2C[C@@H](C)O[C@@H](C)C2)c2c(c1)nc(-c1ccccc1)n2C	-11.8% (inactive)	–
O=C(O)c1ccccc1/C=N/Nc1ccc(S(=O)(=O)Nc2ccc(Cl)cc2)cc1[N+](=O)[O-]	-23.7% (inactive)	–
CCOC(=O)[C@]12CCC=C1N(CCC1=CCCCC1)C(=O)[C@H](CC(=O)NCc1ccc(C)o1)C2	-38% (inactive)	–
CCc1nc2c(OCCc3cccc(OC)c3)cccn2c1N(C)C(=O)c1ccc(C)cc1	-21.3% (inactive)	–
CCOc1ccc(NC(=O)CSc2nncn2C)cc1	21.1% (inactive)	–
C#Cc1ccc(NC(=O)C2(C)CCN2C(=O)Cc2ccc(-c3ccccc3)cc2)cc1 (stereo not given)	-21.5% (inactive)	–
CC1(C)OC[C@@H](COC(=O)CCc2ccc(OC[C@@H](O)CNCCNC(=O)N3CCOCC3)cc2)O1	–	inactive
CO[C@]1(NC(=O)CSC(F)F)C(=O)N2C(C(=O)O)=C(CSc3nnnn3CCO)CO[C@H]21	9.74% (inactive)	–
CCC1CN(CCNC(=O)c2ccsc2)Cc2cc(OC)ccc2O1 (stereo not given)	-8.37% (inactive)	–
CCc1nc2c(OCc3ccc(F)c(F)c3)cccn2c1N(C)C(=O)c1ccco1	-26% (inactive)	–
CCCCC(=O)N(C)c1c(CC)nc2c(OCc3ccc(Cl)cc3Cl)cccn12	-11.9% (inactive)	–
O=C(OCC(O)CO)c1ccccc1Nc1ccnc2c(C(F)(F)F)cccc12 (stereo not given)	8.14% (inactive)	–
CCN(CC)c1ccc(/C=N/NC(=O)c2cnccn2)c(O)c1	–	7.94 µM (active)
OC(c1ccc(F)cc1)c1ncc(-c2cccc(C(F)(F)F)c2)[nH]1 (stereo not given)	-35.2% (inactive)	–
COc1ccc(C(C#N)=C2C=CC(=NO)c3ccccc32)cc1	-0.613% (inactive)	–
CCOc1ccc(NC(=O)CSc2nc3ccccc3c(=O)n2Cc2cccs2)cc1	-15.2% (inactive)	–
CC1CN(C(=O)c2ccc([N+](=O)[O-])s2)CC(C)O1 (stereo not given)	-21.9% (inactive)	–
CCOC(=O)[C@]12CCCC=C1N(Cc1ccc3c(c1)OCO3)C(=O)[C@H](CC(=O)NCc1cccs1)C2	-20.6% (inactive)	–
